PubChem BioAssay (Tox21)
“And” between values parts separate entries of the source, which are not always exact repeats. Identical values can stand only once. Results filed as inconclusive are left out. More than one record can exist for a structure, and the calls need not agree. The source made the active and inactive calls. Calls follow the shape of the full dose curve.

How the values were obtained:
[1] = target: Acetylcholinesterase (Homo sapiens) (UniProt P22303); assay: Acetylcholinesterase (AChE) small molecule antagonists: colormetric cell-based qHTS assay (AID 1347395); also: nearly all actives have a fitted effect of over 30% in size; also: potency is read from the fitted curve at half-maximal effect
Chain of Acetylcholinesterase (Homo sapiens) (P22303 whole entry, looked up): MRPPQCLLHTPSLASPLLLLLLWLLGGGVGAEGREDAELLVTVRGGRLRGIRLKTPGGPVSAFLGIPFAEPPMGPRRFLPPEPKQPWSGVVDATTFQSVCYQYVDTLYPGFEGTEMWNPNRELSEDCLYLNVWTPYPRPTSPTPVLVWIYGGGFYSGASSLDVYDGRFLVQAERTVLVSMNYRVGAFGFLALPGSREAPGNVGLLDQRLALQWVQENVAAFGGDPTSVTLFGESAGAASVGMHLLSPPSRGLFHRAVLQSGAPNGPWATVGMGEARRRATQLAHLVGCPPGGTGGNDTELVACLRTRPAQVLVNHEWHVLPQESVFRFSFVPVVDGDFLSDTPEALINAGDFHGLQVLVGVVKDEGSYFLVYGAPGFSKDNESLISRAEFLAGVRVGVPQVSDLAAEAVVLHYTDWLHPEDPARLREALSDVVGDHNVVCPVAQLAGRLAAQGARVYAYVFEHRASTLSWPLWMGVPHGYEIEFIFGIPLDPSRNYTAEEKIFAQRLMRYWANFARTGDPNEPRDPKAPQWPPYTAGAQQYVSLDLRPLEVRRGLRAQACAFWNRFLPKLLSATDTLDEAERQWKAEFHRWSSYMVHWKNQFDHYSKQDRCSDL
Summary of the method: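 Endogenous AChE of human neuroblastoma SH-SY5Y cells was measured with an Ellman-type DTNB/acetylthiocholine mix. Compound pretreatment lasted 30 min at 37 C; substrate reaction ran 90 min at 37 C.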

[2] = target: Acetylcholinesterase (Homo sapiens) (UniProt P22303); assay: Acetylcholinesterase (AChE) small molecule antagonists: enzyme-based qHTS assay (AID 1347397); settings: Potency: AChE enzyme activity inhibition; outcome: AChE enzyme activity inhibition; also: nearly all actives have a fitted effect of over 55% in size; also: potency is read from the fitted curve at half-maximal effect
Summary of the method: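 Colorimetric DTNB read-out of thiocholine released from acetylthiocholine by recombinant human AChE (50 mU/mL as dispensed). Compounds were preincubated 30 min at RT before substrate/DTNB addition, with a 10 min RT reaction.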

[3] = target: Acetylcholinesterase (Homo sapiens) (UniProt P22303); assay: Acetylcholinesterase (AChE) small molecule antagonists: fluorescence cell-based qHTS assay (AID 1347398); settings: Potency: AChE activity; outcome: AChE activity; also: nearly all actives have a fitted effect of over 50% in size; also: potency is read from the fitted curve at half-maximal effect
Summary of the method: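 SH-SY5Y, 2,000 cells/well, attached overnight; cmpd 30 min 37 C; acetylthiocholine/Thiolite Green cocktail 40 min RT; fluorescence Ex/Em 490/520 nm.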

[4] = target: Acetylcholinesterase (Homo sapiens) (UniProt P22303); assay: Acetylcholinesterase (AChE) small molecule antagonists: enzyme-based qHTS assay with human liver microsomes (AID 1347399); settings: Potency: qHTS inhibition; outcome: qHTS inhibition; also: nearly all actives have a fitted effect of over 60% in size
Summary of the method: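 Recombinant human AChE (50 mU/mL in the enzyme mix) and human liver microsomes (0.25 mg/mL final) were preincubated with compound and NADPH (0.25 mg/mL final) for 30 min at 37 C. Acetylthiocholine/DTNB was then added; thiocholine was read colorimetrically after 10 min at room temperature.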

Measured: Potency

Cc1cc(Cc2cc(C)cc(C(C)(C)C)c2O)c(O)c(C(C)(C)C)c1
inactive: [1] | [2] | [3] | [4]

CC(C)(C)c1ccc(C(=O)CCCCl)cc1
inactive: [1] | [2] | [3] | [4]

CO[Si](OC)(OC)c1ccccc1
inactive: [1] | [2] | [3] | [4]

CC1=Nc2ccc3ccccc3c2C1(C)C
inactive: [1] | [2] | [3] | [4]

O=C1CCCCCCCCCCCN1
inactive: [1] | [2] | [3] | [4]

CC(C)COC(=O)c1ccc(N)cc1
inactive: [1] | [2] | [3] | [4]

CCCC(=O)OC
inactive: [1] | [2] | [3] | [4]

CC(=O)O[Si](C)(OC(C)=O)OC(C)=O
inactive: [1] | [2] | [3] | [4]

NC(=O)c1cccnc1
inactive: [1] | [2] | [3] | [4]

CC1(O)CSC(C)(O)CS1 (stereo not given)
inactive: [1] | [2] | [3] | [4]

CN1C(=O)N(C)C(O)C1O (stereo not given)
inactive: [1] | [2] | [3] | [4]

COCC(O)CO (stereo not given)
inactive: [1] | [2] | [3] | [4]

O=C(c1ccccc1)c1ccc2n1CCC2C(=O)O (stereo not given)
inactive: [1] | [2] | [3] | [4]

C[Si](NC1CCCCC1)(NC1CCCCC1)NC1CCCCC1
inactive: [1] | [2] | [3] | [4]

O=C(c1ccccc1)c1ccc(Cl)cc1
inactive: [1] | [2] | [3] | [4]

CC(=O)OC(C)(C)C1CC=C(C)CC1 (stereo not given)
inactive: [1] | [2] | [3] | [4]

Nc1cc([N+](=O)[O-])cc(Cl)c1O
inactive: [1] | [2] | [3] | [4]

COc1cc([C@H]2Oc3cc([C@H]4Oc5cc(O)cc(O)c5C(=O)[C@@H]4O)ccc3O[C@@H]2CO)ccc1O
inactive: [1] | [2] | [3] | [4]

O=c1cc(-c2ccccc2)oc2ccccc12
inactive: [1] | [2] | [3] | [4]

C=C(C)C(=O)OCCOCCOCCOCCOC(=O)C(=C)C
inactive: [1] | [2] | [3] | [4]

C/C(=C1\CCOC(=O)S1)N(C=O)Cc1cnc(C)nc1N
inactive: [1] | [2] | [3] | [4]

O=C(NCCc1c[nH]c2ccccc12)c1cccnc1
inactive: [1] | [2] | [3] | [4]

O=C1OC2(c3cc(Br)c(O)c(Br)c3Oc3c2cc(Br)c(O)c3Br)c2c(Cl)c(Cl)c(Cl)c(Cl)c21
inactive: [1] | [2] | [3] | [4]

CC(=O)c1ccc(O)cc1
inactive: [1] | [2] | [3] | [4]

COc1cc(C(=S)N2CCOCC2)ccc1O
inactive: [1] | [2] | [3] | [4]

CC/C=C/CCO
inactive: [1] | [2] | [3] | [4]

NCCc1ccc(O)c(O)c1
inactive: [1] | [2] | [3] | [4]

CO[C@@H]1[C@H](OC(=O)/C=C/C=C/C=C/C=C/C(=O)O)CC[C@]2(CO2)[C@H]1[C@@]1(C)O[C@@H]1CC=C(C)C
inactive: [1] | [2] | [3] | [4]

O=C(c1ccc(O)cc1)c1ccc(O)cc1
inactive: [1] | [2] | [3] | [4]

CCCCCCCCCCl
inactive: [1] | [2] | [3] | [4]

O=C(O)CCCl
inactive: [1] | [2] | [3] | [4]

CCCCCCCCCC(=O)OC
inactive: [1] | [2] | [4]
34.9 µM (active) and inactive: [3]

CC1C(C)(C)C2=C(C(=O)CCC2)C1(C)C (stereo not given)
inactive: [1] | [2] | [3] | [4]

O=C(O)c1cc(C(=O)O)cc(C(=O)O)c1
inactive: [1] | [2] | [3] | [4]

CC1(C)O[C@@H]2C[C@H]3[C@@H]4C[C@H](F)C5=CC(=O)CC[C@]5(C)[C@H]4[C@@H](O)C[C@]3(C)[C@]2(C(=O)CO)O1
inactive: [1] | [2] | [3] | [4]

Nc1nc2c(ncn2COC(CO)CO)c(=O)[nH]1
inactive: [1] | [2] | [3] | [4]

CCOC(=O)[C@H](C)O
inactive: [1] | [2] | [3] | [4]

COCC(=O)Nc1c(I)c(C(=O)NCC(O)CO)c(I)c(C(=O)N(C)CC(O)CO)c1I (stereo not given)
inactive: [1] | [2] | [3] | [4]

c1ccc2n[nH]nc2c1
inactive: [1] | [2] | [3] | [4]

CN(C)c1ccc(C(c2ccccc2)c2ccc(N(C)C)cc2)cc1
inactive: [1] | [2] | [3] | [4]

NS(=O)(=O)O
inactive: [1] | [2] | [3] | [4]

CO[C@@]1(NC(=O)Cc2cccs2)C(=O)N2C(C(=O)O)=C(COC(N)=O)CS[C@@H]21
inactive: [1] | [2] | [3] | [4]

CC[Si](OC(C)=O)(OC(C)=O)OC(C)=O
inactive: [1] | [2] | [3] | [4]

CCOC(=O)C1=C(C)NC(C)=C(C(=O)OCC)C1c1ccccc1/C=C/C(=O)OC(C)(C)C
inactive: [1] | [2] | [3] | [4]

CCN(CC)c1ccc(C=O)c(O)c1
active: [1] 39.9 µM | [3] 35.6 µM
inactive: [2] | [4]

Cc1ccc2oc(CN(Cc3ccccc3)C(=O)Nc3c(F)cc(F)cc3F)c(-c3ccc(Cl)cc3)c2c1
inactive: [1] | [2] | [3] | [4]

CC(C)(c1cc(Br)c(OCC(Br)CBr)c(Br)c1)c1cc(Br)c(OCC(Br)CBr)c(Br)c1 (stereo not given)
inactive: [1] | [2] | [3] | [4]

Nc1cccc(S(=O)(=O)c2cccc(N)c2)c1
inactive: [1] | [2] | [3] | [4]

O=Cc1ccc([N+](=O)[O-])cc1
inactive: [1] | [2] | [3] | [4]

O=C(Nc1ccc(C(=O)O)c(O)c1)c1ccccc1
inactive: [1] | [2] | [3] | [4]

CCCCCCCCCCCCCBr
inactive: [1] | [2] | [3] | [4]

CC(C)(CCC(=O)O)C(=O)O
inactive: [1] | [2] | [3] | [4]

CCCCC(CC)COC(=O)CC#N (stereo not given)
inactive: [1] | [2] | [3] | [4]

Fc1ccccc1
inactive: [1] | [2] | [3] | [4]

Cc1ccc(C(=O)Nc2ccc(S(=O)(=O)O)c3cc(S(=O)(=O)O)cc(S(=O)(=O)O)c23)cc1NC(=O)c1cccc(NC(=O)Nc2cccc(C(=O)Nc3cc(C(=O)Nc4ccc(S(=O)(=O)O)c5cc(S(=O)(=O)O)cc(S(=O)(=O)O)c45)ccc3C)c2)c1
inactive: [1] | [2] | [3] | [4]

O=C1NCC2(CCN(CCc3ccccc3)CC2)O1
inactive: [1] | [2] | [3] | [4]

CC1=CC[C@@H](C(C)(C)O)CC1
inactive: [1] | [2] | [3] | [4]

Nc1ccc(N)c(Cl)c1
active: [1] 8.92 µM and 22.4 µM | [2] 8.92 µM and 8.94 µM | [3] 5.63 µM and 10 µM
inactive: [4]

CC(C)=CCC/C(C)=C/CC/C(C)=C/CO
inactive: [1] | [2] | [3] | [4]

c1ccc(Oc2ccccc2)cc1
inactive: [1] | [2] | [3] | [4]
